Measurements as given in the supplement of paper PMC10849652.
Of roughly 8,800 targets only a part is listed; those with a hit were picked by preference. About 0.5% of all pairs of compound and target were hits.

compound: NC(=O)Nc1cc(-c2cccc(F)c2)sc1C(=O)N[C@H]1CCCNC1; experiment: log2 fold change, soluble protein after heating vs DMSO (PISA); higher = thermal stabilisation; K562 lysate, 10 uM; active = over 0.2 and 3.5 SD of the protein, either way, in both replicates (recomputed)
Summary of the method: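 Soluble protein was defined as the supernatant remaining after 21,000xg for 90 min, following pooling of heated aliquots and adjustment to 0.5% NP-40 at 4°C. Before that, crude K562 extract at 1 mg/mL protein in PBS pH 7.4 with 1 mM MgCl2 was treated with 10 μM compound for 30 min and heated for 3 min across 48°C-58°C. Quantification used TMTpro 16plex LC-MS/MS with channel sums equalised, and values are log-two fold changes in thermal stability relative to solvent controls from duplicates.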

Chain of UniProt Q9H467 (Q9H467 whole entry, looked up): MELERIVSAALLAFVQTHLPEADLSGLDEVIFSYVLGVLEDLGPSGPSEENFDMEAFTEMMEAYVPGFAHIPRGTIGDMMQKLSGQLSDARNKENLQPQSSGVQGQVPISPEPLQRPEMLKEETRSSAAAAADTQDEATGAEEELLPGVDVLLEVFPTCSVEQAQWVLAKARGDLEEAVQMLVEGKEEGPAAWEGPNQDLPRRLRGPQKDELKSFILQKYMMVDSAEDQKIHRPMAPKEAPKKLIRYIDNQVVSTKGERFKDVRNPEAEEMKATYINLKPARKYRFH
Chain of UniProt Q96N67 (Q96N67 whole entry, looked up): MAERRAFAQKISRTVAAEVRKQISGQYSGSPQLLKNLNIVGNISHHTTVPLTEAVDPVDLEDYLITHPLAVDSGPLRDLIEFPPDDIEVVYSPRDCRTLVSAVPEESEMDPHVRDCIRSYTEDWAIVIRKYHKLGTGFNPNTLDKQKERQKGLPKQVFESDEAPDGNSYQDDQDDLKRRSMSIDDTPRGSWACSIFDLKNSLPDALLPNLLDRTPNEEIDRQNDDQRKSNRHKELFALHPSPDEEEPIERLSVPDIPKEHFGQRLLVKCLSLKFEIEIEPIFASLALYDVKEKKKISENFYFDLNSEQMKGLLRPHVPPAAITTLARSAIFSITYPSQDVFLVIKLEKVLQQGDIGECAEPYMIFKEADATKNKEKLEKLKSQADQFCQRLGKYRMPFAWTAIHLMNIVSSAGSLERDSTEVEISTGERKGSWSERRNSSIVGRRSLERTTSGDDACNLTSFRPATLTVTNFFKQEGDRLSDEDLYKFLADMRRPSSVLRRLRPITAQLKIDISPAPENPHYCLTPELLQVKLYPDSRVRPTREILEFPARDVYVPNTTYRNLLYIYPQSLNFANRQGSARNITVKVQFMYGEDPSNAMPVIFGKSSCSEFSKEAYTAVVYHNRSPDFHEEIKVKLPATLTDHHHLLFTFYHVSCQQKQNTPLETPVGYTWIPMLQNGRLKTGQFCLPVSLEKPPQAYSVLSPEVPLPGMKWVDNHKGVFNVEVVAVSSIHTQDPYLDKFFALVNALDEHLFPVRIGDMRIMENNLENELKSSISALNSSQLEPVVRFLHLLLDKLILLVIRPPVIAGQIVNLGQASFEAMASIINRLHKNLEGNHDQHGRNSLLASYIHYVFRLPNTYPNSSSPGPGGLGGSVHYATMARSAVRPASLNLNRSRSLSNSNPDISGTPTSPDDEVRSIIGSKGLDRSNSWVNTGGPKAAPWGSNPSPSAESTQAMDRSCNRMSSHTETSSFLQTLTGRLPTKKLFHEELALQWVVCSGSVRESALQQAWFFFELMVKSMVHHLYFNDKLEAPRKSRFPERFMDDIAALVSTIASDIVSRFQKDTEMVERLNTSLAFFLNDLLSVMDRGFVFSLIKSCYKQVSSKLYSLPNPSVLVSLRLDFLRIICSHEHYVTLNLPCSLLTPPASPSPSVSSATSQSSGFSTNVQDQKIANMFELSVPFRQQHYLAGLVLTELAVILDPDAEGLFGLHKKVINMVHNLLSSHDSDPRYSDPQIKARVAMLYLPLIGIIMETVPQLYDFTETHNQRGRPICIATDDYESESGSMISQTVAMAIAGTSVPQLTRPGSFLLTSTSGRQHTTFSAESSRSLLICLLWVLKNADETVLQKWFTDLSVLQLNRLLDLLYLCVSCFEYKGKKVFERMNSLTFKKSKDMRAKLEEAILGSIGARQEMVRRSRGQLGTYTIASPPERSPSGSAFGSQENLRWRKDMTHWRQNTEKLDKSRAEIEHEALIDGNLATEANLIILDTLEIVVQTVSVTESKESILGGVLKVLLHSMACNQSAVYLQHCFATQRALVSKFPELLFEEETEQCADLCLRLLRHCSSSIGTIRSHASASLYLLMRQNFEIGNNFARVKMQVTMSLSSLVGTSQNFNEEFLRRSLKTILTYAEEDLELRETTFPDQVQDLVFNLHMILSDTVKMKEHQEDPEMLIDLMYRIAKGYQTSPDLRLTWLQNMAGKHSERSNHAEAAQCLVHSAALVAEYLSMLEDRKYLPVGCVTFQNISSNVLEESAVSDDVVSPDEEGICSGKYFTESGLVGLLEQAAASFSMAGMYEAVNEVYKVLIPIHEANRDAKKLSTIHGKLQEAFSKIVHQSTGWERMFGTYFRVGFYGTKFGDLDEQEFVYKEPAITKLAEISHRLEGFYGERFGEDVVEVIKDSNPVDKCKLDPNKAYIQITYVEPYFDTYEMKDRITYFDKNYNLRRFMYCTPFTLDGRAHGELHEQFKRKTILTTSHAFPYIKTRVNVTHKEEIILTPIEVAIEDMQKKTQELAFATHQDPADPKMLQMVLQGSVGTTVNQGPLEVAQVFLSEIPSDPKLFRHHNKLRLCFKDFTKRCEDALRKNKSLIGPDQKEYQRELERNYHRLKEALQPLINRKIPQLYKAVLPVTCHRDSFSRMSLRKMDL
Chain of UniProt Q8NI60 (Q8NI60 whole entry, looked up): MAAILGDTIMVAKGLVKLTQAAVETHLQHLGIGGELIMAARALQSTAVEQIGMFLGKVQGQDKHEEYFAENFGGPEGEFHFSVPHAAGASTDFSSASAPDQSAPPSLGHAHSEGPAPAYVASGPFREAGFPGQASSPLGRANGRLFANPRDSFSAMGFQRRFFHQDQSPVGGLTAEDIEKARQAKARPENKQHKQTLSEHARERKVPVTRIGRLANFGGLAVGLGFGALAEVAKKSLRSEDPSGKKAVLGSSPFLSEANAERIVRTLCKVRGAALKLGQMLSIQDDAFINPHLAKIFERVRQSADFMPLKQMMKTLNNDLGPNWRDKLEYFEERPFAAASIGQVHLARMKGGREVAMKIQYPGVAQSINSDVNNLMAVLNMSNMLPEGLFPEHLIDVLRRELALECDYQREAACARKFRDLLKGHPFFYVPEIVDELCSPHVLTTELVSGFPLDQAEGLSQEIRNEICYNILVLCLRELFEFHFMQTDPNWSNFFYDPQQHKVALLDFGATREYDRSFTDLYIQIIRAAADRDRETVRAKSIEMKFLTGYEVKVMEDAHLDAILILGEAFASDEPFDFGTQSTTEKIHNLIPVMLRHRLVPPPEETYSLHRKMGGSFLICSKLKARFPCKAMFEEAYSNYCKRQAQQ
Chain of UniProt Q9H2P9 (Q9H2P9 whole entry, looked up): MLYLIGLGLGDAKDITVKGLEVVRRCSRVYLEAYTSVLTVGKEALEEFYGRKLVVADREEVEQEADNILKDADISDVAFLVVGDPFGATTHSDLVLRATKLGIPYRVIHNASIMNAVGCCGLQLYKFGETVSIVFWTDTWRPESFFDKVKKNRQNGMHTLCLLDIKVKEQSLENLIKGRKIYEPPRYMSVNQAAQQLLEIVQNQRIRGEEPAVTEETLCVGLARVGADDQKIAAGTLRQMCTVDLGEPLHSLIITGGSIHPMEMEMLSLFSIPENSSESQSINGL
Chain of UniProt P29373 (P29373 whole entry, looked up): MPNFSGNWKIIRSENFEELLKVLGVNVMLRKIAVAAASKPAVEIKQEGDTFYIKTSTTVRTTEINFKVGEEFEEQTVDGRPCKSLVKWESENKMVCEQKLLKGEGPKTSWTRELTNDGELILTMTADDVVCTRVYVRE
Chain of UniProt O75153 (O75153 whole entry, looked up): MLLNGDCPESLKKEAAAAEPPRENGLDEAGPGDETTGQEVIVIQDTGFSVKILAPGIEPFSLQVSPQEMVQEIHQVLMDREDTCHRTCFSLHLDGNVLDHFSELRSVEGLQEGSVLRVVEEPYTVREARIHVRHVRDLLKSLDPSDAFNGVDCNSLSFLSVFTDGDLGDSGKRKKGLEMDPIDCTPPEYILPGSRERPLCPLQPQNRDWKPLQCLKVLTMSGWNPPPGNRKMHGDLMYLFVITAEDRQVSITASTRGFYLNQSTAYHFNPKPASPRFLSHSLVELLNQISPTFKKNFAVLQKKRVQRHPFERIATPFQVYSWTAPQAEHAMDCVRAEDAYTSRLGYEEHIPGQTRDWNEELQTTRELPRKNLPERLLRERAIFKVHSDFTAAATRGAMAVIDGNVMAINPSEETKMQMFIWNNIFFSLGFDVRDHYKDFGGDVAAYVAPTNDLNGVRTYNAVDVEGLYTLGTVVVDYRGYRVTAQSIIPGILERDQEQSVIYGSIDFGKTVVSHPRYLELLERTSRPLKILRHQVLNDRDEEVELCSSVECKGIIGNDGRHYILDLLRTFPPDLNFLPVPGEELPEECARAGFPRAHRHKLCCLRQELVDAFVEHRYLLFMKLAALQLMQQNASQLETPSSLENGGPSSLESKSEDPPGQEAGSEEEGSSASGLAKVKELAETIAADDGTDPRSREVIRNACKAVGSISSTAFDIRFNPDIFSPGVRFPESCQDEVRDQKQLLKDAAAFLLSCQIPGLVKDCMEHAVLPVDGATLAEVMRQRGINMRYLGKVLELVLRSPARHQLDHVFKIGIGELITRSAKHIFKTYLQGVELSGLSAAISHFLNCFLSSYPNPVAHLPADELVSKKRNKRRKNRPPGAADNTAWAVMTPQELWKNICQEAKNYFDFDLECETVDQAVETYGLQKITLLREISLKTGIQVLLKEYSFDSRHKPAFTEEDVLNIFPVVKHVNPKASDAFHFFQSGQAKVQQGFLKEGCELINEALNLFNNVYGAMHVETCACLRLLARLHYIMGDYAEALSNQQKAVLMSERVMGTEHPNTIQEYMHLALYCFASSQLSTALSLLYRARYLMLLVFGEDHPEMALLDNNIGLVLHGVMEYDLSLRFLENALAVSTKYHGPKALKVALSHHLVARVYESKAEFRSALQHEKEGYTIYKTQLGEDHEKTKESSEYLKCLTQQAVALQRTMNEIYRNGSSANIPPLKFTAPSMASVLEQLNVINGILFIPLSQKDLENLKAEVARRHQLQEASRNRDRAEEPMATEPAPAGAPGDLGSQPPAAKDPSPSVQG
Chain of UniProt Q14019 (Q14019 whole entry, looked up): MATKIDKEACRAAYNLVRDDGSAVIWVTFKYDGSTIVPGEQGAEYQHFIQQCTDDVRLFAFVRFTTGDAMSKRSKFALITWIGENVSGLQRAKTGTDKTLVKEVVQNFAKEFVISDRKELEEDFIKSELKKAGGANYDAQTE

log2 fold change, inactive:
COTL1 (UniProt Q14019) -0.075
DHCR7 (UniProt Q9UBM7) 0.029
DIAPH3 (UniProt Q9NSV4) 0.057
DMAC2L (UniProt Q99766) -0.032
COQ8A (UniProt Q8NI60) 0.051
CLIP1 isoform 1 (UniProt P30622) -0.004
CORO7 isoform 3 (UniProt P57737) 0.012
CLASP2 isoform 3 (UniProt O75122) -0.07
COG5 isoform 2 (UniProt Q9UP83) 0.043
DOCK7 (UniProt Q96N67) 0.048
CLUH (UniProt O75153) 0.039
CRABP2 (UniProt P29373) -0.049
CUEDC2 (UniProt Q9H467) -0.012
CNOT6L (UniProt Q96LI5) 0.055
COG4 (UniProt Q9H9E3) 0.004
CLPTM1L (UniProt Q96KA5) 0.046
DPH5 isoform 5 (UniProt Q9H2P9) -0.048
CXXC1 isoform 2 (UniProt Q9P0U4) -0.013
COG6 (UniProt Q9Y2V7) -0.016
DENND4A isoform 2 (UniProt Q7Z401) 0.058
CMBL (UniProt Q96DG6) -0.027
DNM2 isoform 4 (UniProt P50570) 0.088
